The full data set covers some 8,800 targets. This sample favours those with a hit. About 0.5% of all pairs of compound and target were hits.
What was measured:
Assay in all cases: log2 fold change, soluble protein after heating vs DMSO (PISA); higher = thermal stabilisation; K562 lysate, 10 uM; active = over 0.2 and 3.5 SD of the protein, either way, in both replicates (recomputed)
vemurafenib = compound: CCCS(=O)(=O)Nc1ccc(F)c(C(=O)c2c[nH]c3ncc(-c4ccc(Cl)cc4)cc23)c1F [vemurafenib]
Method in brief: (§1)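 Soluble protein was defined as the supernatant remaining after 21,000xg for 90 min, following pooling of heated aliquots and adjustment to 0.5% NP-40 at 4°C. Before that, crude K562 extract at 1 mg/mL protein in PBS pH 7.4 with 1 mM MgCl2 was treated with 10 μM compound for 30 min and heated for 3 min across 48°C-58°C. Quantification used TMTpro 16plex LC-MS/MS with channel sums equalised, and values are log-two fold changes in thermal stability relative to solvent controls from duplicates.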

[1] = compound: CCCS(=O)(=O)Nc1ccc(F)c(C(=O)c2c[nH]c3ncc(Cl)cc23)c1F
Method in brief: as §1

[2] = compound: CC[C@@H]1C(=O)N(C)c2cnc(Nc3ccc(C(=O)NC4CCN(C)CC4)cc3OC)nc2N1C1CCCC1
Method in brief: as §1

volasertib = compound: CC[C@@H]1C(=O)N(C)c2cnc(Nc3ccc(C(=O)N[C@H]4CC[C@H](N5CCN(CC6CC6)CC5)CC4)cc3OC)nc2N1C(C)C [volasertib]
Method in brief: as §1

[3] = compound: CCn1c(C(=O)N(C2CC2)C2CC2)cc2c3c(ncn3C)c(Nc3cc(C)n(C)n3)nc21
Method in brief: as §1

[4] = compound: CCn1cc(-c2ccnc3[nH]c(-c4cccc(CN(C)C)c4)cc23)c(-c2ccc(NC(=O)N(C)C)cc2)n1
Method in brief: as §1

[5] = compound: CN1CCC(CNc2ccc3ncc(-c4cccc(OC(F)(F)F)c4)n3n2)CC1
Method in brief: as §1

saracatinib = compound: CN1CCN(CCOc2cc(OC3CCOCC3)c3c(Nc4c(Cl)ccc5c4OCO5)ncnc3c2)CC1 [saracatinib]
Method in brief: as §1

sotrastaurin = compound: CN1CCN(c2nc(C3=C(c4c[nH]c5ccccc45)C(=O)NC3=O)c3ccccc3n2)CC1 [sotrastaurin]
Method in brief: as §1

alvocidib = compound: CN1CC[C@H](c2c(O)cc(O)c3c(=O)cc(-c4ccccc4Cl)oc23)[C@H](O)C1 [alvocidib]
Method in brief: as §1

Tubastatin A = compound: CN1CCc2c(c3ccccc3n2Cc2ccc(C(=O)NO)cc2)C1 [Tubastatin A]
Method in brief: as §1

[6] = compound: CNC(=O)C1=CC=CC=C1NC2=NC(=NC=C2Cl)NC3=C(C=C(C=C3)N4CCOCC4)OC
Method in brief: as §1

defactinib = compound: CNC(=O)c1ccc(Nc2ncc(C(F)(F)F)c(NCc3nccnc3N(C)S(C)(=O)=O)n2)cc1 [defactinib]
Method in brief: as §1

[7] = compound: CNc1nc(-c2ccc3c(N)n[nH]c3c2)cc(N2C[C@@H](C(=O)NC3CCCCC3)CC[C@H]2C)n1
Method in brief: as §1

encorafenib = compound: COC(=O)N[C@@H](C)CNc1nccc(-c2cn(C(C)C)nc2-c2cc(Cl)cc(NS(C)(=O)=O)c2F)n1 [encorafenib]
Method in brief: as §1

[8] = compound: COC(=O)[C@H](CCSC)NC(=O)C1=C(C=C(C=C1)NC[C@H](CS)N)C2=CC=CC=C2
Method in brief: as §1

alisertib = compound: COc1cc(Nc2ncc3c(n2)-c2ccc(Cl)cc2C(c2c(F)cccc2OC)=NC3)ccc1C(=O)O [alisertib]
Method in brief: as §1

[9] = compound: COc1cc2nc(-c3cc(F)ccc3O)nc(N[C@@H]3CNC[C@H]3C(C)(C)O)c2cc1OC
Method in brief: as §1

gefitinib = compound: COc1cc2ncnc(Nc3ccc(F)c(Cl)c3)c2cc1OCCCN1CCOCC1 [gefitinib]
Method in brief: as §1

barasertib = compound: CCN(CCCOc1ccc2c(Nc3cc(CC(=O)Nc4cccc(F)c4)[nH]n3)ncnc2c1)CCOP(=O)(O)O [barasertib]
Method in brief: as §1

Chain of UniProt Q9P0K8 (Q9P0K8 whole entry, looked up): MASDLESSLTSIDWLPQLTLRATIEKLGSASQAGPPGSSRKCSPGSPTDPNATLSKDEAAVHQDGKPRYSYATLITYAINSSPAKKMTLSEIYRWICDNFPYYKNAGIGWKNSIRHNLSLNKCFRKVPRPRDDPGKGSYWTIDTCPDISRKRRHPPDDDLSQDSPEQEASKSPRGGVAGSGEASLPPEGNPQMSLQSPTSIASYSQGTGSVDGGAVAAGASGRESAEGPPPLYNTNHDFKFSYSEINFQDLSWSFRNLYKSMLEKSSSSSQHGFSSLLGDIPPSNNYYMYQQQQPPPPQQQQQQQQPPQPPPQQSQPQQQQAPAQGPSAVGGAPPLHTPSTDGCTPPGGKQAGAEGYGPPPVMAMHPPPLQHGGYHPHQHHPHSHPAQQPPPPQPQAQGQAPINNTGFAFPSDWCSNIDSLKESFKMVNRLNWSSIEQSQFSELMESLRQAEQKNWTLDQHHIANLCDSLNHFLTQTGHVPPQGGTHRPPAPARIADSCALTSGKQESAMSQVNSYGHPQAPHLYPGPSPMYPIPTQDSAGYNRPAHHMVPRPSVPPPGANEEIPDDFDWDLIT
Chain of UniProt Q08426 (Q08426 whole entry, looked up): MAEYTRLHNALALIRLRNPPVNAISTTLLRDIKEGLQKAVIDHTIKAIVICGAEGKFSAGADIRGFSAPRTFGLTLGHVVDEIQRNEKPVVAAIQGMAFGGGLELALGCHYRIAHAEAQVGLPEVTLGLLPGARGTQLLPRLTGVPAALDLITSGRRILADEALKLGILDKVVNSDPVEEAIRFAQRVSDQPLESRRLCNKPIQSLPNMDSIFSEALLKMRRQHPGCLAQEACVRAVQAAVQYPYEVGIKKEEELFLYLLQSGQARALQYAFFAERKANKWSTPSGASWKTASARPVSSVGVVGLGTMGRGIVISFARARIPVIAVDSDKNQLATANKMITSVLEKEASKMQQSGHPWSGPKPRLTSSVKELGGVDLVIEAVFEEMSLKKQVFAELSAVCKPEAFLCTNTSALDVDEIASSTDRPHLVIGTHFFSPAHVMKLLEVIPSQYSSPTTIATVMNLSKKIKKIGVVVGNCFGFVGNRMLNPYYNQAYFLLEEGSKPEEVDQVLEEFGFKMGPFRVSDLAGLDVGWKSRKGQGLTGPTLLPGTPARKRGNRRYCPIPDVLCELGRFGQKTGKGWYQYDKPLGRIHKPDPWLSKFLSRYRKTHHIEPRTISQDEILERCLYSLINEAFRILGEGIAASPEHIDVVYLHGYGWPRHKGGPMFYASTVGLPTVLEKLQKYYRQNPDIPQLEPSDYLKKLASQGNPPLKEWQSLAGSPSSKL
Chain of UniProt Q14153 (Q14153 whole entry, looked up): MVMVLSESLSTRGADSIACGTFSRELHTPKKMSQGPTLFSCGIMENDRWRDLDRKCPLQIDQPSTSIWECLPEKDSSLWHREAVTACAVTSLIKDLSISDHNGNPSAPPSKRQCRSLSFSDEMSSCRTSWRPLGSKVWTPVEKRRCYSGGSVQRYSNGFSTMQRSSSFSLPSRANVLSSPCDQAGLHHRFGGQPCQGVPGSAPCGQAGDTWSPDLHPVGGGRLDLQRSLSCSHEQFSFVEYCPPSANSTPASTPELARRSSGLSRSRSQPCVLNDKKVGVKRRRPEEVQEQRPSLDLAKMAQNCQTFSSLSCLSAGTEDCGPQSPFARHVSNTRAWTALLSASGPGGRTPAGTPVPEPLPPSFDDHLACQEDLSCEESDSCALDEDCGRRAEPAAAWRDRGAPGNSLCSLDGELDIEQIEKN
Chain of UniProt Q9UKR5 (Q9UKR5 whole entry, looked up): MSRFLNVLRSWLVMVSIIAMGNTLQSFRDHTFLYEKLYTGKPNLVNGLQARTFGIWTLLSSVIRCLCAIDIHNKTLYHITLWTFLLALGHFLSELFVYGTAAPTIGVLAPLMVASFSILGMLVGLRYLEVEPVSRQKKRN
Chain of UniProt Q9H8W3 (Q9H8W3 whole entry, looked up): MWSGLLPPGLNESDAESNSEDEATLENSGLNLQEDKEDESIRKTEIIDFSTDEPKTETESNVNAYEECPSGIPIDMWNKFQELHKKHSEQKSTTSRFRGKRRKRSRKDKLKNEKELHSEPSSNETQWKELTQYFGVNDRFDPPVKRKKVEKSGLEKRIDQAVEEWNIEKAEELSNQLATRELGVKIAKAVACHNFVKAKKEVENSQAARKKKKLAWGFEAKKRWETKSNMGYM
Chain of UniProt Q9UET6 (Q9UET6 whole entry, looked up): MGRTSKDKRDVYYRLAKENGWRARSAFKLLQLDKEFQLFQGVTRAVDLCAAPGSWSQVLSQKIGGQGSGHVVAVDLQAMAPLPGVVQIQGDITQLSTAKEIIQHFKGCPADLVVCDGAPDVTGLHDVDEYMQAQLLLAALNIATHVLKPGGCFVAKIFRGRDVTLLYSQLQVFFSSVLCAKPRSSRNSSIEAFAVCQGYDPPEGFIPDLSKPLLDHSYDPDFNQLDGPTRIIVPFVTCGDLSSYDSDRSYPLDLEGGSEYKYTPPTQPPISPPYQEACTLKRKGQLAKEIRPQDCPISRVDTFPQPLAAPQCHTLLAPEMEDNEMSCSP
Chain of UniProt Q9NZC3 (Q9NZC3 whole entry, looked up): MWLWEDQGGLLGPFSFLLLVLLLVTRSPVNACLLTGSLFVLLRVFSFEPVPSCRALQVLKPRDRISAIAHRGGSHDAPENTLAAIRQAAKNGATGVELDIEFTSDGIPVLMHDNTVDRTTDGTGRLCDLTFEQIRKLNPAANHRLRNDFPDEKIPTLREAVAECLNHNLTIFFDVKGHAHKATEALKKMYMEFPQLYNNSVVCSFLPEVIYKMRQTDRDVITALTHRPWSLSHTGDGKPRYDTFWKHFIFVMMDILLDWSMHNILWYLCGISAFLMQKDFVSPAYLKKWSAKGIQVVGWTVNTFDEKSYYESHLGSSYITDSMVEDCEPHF
Chain of UniProt Q9H6S3 (Q9H6S3 whole entry, looked up): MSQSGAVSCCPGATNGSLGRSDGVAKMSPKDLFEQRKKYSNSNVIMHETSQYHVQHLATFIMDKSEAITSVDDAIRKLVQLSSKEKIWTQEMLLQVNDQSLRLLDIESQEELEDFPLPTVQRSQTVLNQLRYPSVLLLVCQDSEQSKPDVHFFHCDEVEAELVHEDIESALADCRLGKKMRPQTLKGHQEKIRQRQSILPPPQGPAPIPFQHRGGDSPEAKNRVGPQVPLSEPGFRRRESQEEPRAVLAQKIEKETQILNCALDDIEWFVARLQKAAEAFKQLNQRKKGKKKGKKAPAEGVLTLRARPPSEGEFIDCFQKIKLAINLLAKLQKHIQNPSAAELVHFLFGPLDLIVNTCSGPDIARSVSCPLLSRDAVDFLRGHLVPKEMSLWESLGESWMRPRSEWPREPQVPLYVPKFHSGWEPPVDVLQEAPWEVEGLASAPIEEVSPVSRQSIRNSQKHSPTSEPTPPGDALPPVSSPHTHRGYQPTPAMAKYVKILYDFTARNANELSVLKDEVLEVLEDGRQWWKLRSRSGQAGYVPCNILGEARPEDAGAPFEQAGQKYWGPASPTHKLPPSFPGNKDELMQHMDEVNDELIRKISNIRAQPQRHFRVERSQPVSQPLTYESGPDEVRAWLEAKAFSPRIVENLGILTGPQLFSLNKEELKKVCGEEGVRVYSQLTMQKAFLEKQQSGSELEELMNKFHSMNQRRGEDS
Chain of UniProt P11171 (P11171 whole entry, looked up): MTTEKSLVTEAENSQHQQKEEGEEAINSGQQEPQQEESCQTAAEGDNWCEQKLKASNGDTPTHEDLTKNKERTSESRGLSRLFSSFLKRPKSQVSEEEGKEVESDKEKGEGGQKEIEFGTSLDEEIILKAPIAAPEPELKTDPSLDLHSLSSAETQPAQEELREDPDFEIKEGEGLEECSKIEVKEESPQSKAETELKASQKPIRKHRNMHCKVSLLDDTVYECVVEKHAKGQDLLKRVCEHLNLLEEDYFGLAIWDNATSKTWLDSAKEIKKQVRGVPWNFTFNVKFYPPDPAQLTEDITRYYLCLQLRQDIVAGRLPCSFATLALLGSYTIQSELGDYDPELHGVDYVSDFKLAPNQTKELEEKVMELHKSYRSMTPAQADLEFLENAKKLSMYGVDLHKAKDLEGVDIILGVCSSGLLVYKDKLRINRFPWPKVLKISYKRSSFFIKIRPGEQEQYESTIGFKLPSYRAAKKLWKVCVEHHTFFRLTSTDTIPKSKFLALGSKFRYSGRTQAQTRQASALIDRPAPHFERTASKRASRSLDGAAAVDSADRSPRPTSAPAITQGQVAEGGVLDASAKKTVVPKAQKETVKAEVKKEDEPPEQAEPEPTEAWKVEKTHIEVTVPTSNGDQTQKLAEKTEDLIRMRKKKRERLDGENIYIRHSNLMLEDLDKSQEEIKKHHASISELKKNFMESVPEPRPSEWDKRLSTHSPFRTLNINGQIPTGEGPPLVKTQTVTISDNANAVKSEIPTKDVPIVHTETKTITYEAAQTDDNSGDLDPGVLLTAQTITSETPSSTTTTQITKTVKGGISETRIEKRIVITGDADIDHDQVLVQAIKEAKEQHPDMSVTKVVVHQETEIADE
Chain of UniProt Q9H790 (Q9H790 whole entry, looked up): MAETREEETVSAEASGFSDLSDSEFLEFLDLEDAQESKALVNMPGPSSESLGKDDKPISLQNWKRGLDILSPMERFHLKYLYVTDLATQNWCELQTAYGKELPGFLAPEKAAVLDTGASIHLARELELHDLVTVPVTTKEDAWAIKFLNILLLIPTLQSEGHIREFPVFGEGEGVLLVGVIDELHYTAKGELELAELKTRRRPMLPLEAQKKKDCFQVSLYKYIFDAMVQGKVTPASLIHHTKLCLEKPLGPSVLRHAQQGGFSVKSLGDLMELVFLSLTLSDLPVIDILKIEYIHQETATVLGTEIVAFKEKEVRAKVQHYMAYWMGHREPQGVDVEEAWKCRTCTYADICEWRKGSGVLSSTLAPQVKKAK
Chain of UniProt Q6IPR1 (Q6IPR1 whole entry, looked up): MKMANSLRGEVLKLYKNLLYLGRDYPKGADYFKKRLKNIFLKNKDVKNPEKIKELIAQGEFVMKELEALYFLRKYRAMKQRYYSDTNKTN

Target	log2 fold change (vemurafenib)	log2 fold change [1]	log2 fold change [2]	log2 fold change (volasertib)	log2 fold change [3]	log2 fold change [4]	log2 fold change [5]	log2 fold change (saracatinib)	log2 fold change (sotrastaurin)	log2 fold change (alvocidib)	log2 fold change (Tubastatin A)	log2 fold change [6]	log2 fold change (defactinib)	log2 fold change [7]	log2 fold change (encorafenib)	log2 fold change [8]	log2 fold change (alisertib)	log2 fold change [9]	log2 fold change (gefitinib)	log2 fold change (barasertib)
ELAVL4 (UniProt P26378)	-0.045 (inactive)	0.035 (inactive)	-0.119 (inactive)	-0.038 (inactive)	0.054 (inactive)	-0.006 (inactive)	0.029 (inactive)	-0.052 (inactive)	0 (inactive)	0.019 (inactive)	-0.125 (inactive)	0.036 (inactive)	-0.007 (inactive)	-0.003 (inactive)	0.003 (inactive)	0.211 (inactive)	0.136 (inactive)	-0.031 (inactive)	0.056 (inactive)	
FOXL2 (UniProt P58012)		0.026 (inactive)	0.01 (inactive)	0.046 (inactive)	0.174 (inactive)			-0.038 (inactive)			-0.049 (inactive)	0.031 (inactive)		0.005 (inactive)	0.079 (inactive)	0.138 (inactive)		0.015 (inactive)		0.051 (inactive)
EPB41 isoform 4 (UniProt P11171)		0.014 (inactive)		0.134 (inactive)	-0.079 (inactive)	-0.073 (inactive)	-0.065 (inactive)		-0.02 (inactive)	-0.014 (inactive)	0.012 (inactive)	-0.089 (inactive)					-0.09 (inactive)	-0.153 (inactive)	-0.096 (inactive)	
FAM53B (UniProt Q14153)	0.046 (inactive)		0.071 (inactive)		0.059 (inactive)	-0.096 (inactive)	0.13 (inactive)	0.096 (inactive)	-0.149 (inactive)	-0.125 (inactive)	0.473 (active)	0.098 (inactive)	0.025 (inactive)	-0.064 (inactive)	0.019 (inactive)	-0.1 (inactive)	-0.04 (inactive)		-0.075 (inactive)	0.009 (inactive)
FBRSL1, A0A3B3IRR3	0.132 (inactive)		0.069 (inactive)		0.085 (inactive)	0 (inactive)	-0.061 (inactive)	-0.028 (inactive)	-0.039 (inactive)	-0.051 (inactive)	-0.004 (inactive)	-0.074 (inactive)	-0.002 (inactive)	0.008 (inactive)	0.021 (inactive)	-0.03 (inactive)	-0.018 (inactive)		0.014 (inactive)	0.055 (inactive)
GART (UniProt C9JZG2)		-0.014 (inactive)	-0.021 (inactive)	0.06 (inactive)	-0.043 (inactive)	0.135 (inactive)	0.085 (inactive)		0.09 (inactive)	-0.071 (inactive)	0.018 (inactive)				0.038 (inactive)	0.088 (inactive)	0.121 (inactive)	-0.056 (inactive)	0.281 (inactive)	0.086 (inactive)
FOXJ2 (UniProt Q9P0K8)			-0.149 (inactive)		0.1 (inactive)	-0.062 (inactive)	-0.071 (inactive)	-0.101 (inactive)		0.006 (inactive)	-0.114 (inactive)	0.021 (inactive)		0.053 (inactive)	-0.081 (inactive)	0.022 (inactive)	-0.308 (inactive)		0.057 (inactive)	-0.049 (inactive)
DYRK1A isoform 2 (UniProt Q13627)					0.308 (inactive)	0.085 (inactive)	0.221 (inactive)		0.033 (inactive)	0.225 (inactive)	0.023 (inactive)	0.148 (inactive)								0.006 (inactive)
EXO5 (UniProt Q9H790)					-0.022 (inactive)				0.128 (inactive)		0.018 (inactive)	0.068 (inactive)								0.111 (inactive)
FAM204A (UniProt Q9H8W3)	-0.003 (inactive)				0.059 (inactive)	0.273 (inactive)	-0.614 (active)		-0.083 (inactive)	-0.139 (inactive)	-0.036 (inactive)	0.018 (inactive)	0.146 (inactive)							
FTSJ1 isoform 2 (UniProt Q9UET6)	-0.164 (inactive)	0.021 (inactive)	-0.024 (inactive)	0.013 (inactive)		-0.019 (inactive)	0.047 (inactive)			0.015 (inactive)			0.028 (inactive)		-0.027 (inactive)	0.047 (inactive)		-0.016 (inactive)		
EPN2 (UniProt I3L356)		0.212 (inactive)		-0.026 (inactive)		-0.277 (inactive)	0.075 (inactive)			-0.108 (inactive)							-0.253 (inactive)	-0.02 (inactive)	0.321 (inactive)	-0.106 (inactive)
EIF2B5, A0A3B3ITK8		-0.071 (inactive)		0.081 (inactive)													-0.014 (inactive)	-0.03 (inactive)	-0.08 (inactive)	
GC isoform 3 (UniProt P02774)	-0.008 (inactive)		0.022 (inactive)		-0.27 (inactive)	0.146 (inactive)	-0.12 (inactive)	-0.02 (inactive)	0.043 (inactive)	0.105 (inactive)	0.087 (inactive)		-0.003 (inactive)	0.244 (inactive)	-0.018 (inactive)	-0.049 (inactive)				
EHHADH (UniProt Q08426)		0.082 (inactive)	0.117 (inactive)	-0.108 (inactive)	-0.037 (inactive)	0.055 (inactive)	-0.037 (inactive)	0.091 (inactive)	-0.044 (inactive)	0.013 (inactive)	0.039 (inactive)	-0.024 (inactive)		0.101 (inactive)	0.035 (inactive)	-0.426 (inactive)	0.065 (inactive)	-0.005 (inactive)	0.012 (inactive)	-0.066 (inactive)
DST isoform 3 (UniProt Q03001)			0.052 (inactive)			1.48 (active)	-0.213 (inactive)			0.386 (inactive)		-0.061 (inactive)			0.008 (inactive)	-0.004 (inactive)				0.041 (inactive)
EPS8L2 (UniProt Q9H6S3)		0 (inactive)	0.022 (inactive)	0.023 (inactive)	-0.034 (inactive)	-0.196 (inactive)	0.056 (inactive)	0.045 (inactive)	-0.049 (inactive)	-0.009 (inactive)	0.078 (inactive)	-0.016 (inactive)		0.031 (inactive)	0.096 (inactive)	-0.037 (inactive)	0.01 (inactive)	-0.036 (inactive)	-0.149 (inactive)	-0.049 (inactive)
ERG28 (UniProt Q9UKR5)		-0.012 (inactive)	0.179 (inactive)	0.048 (inactive)		0.541 (inactive)	-0.497 (active)	0.1 (inactive)		0.304 (inactive)				-0.037 (inactive)	0.055 (inactive)	-0.062 (inactive)		-0.024 (inactive)		0.065 (inactive)
EID1 (UniProt Q9Y6B2)			0.015 (inactive)		0.001 (inactive)	-0.073 (inactive)	0.002 (inactive)	-0.157 (inactive)		-0.061 (inactive)	-0.004 (inactive)	0.036 (inactive)		0.046 (inactive)	-0.057 (inactive)	0.072 (inactive)	-0.067 (inactive)		0.022 (inactive)	
ESRRB isoform 1 (UniProt O95718)					-0.118 (inactive)	0.242 (inactive)	-0.127 (inactive)			0.233 (inactive)	-0.269 (inactive)	-0.011 (inactive)								-0.004 (inactive)
FNDC3A (UniProt Q9Y2H6)					0.044 (inactive)	-0.451 (inactive)	0.138 (inactive)		-0.113 (inactive)	-0.017 (inactive)	-0.237 (inactive)	0.014 (inactive)					-0.141 (inactive)		-0.214 (inactive)	
GCA (UniProt P28676)		0.124 (inactive)		-0.048 (inactive)		-0.139 (inactive)	0.168 (inactive)			-0.016 (inactive)		-0.035 (inactive)					-0.038 (inactive)	-0.253 (inactive)	-0.197 (inactive)	
GAPVD1 (UniProt Q14C86)		0.116 (inactive)		-0.305 (inactive)														0.071 (inactive)		0.078 (inactive)
GDE1 (UniProt Q9NZC3)		0.038 (inactive)	0.107 (inactive)	0.092 (inactive)	0.005 (inactive)	1.04 (active)	-0.455 (active)	0.035 (inactive)	-0.064 (inactive)	0.307 (inactive)	-0.047 (inactive)	0.014 (inactive)		0.024 (inactive)	-0.045 (inactive)	-0.02 (inactive)		-0.038 (inactive)		0.108 (inactive)
ETFRF1 (UniProt Q6IPR1)	0.084 (inactive)	-0.003 (inactive)		-0.03 (inactive)	0 (inactive)	-0.005 (inactive)	-0.03 (inactive)	-0.01 (inactive)	-0.002 (inactive)	0.025 (inactive)	0.032 (inactive)	-0.006 (inactive)	-0.071 (inactive)	0.021 (inactive)			0.003 (inactive)	-0.042 (inactive)	-0.009 (inactive)	0.012 (inactive)
DUSP22 isoform 2 (UniProt Q9NRW4)	0.134 (inactive)	-0.109 (inactive)		0.006 (inactive)	-0.033 (inactive)	-0.125 (inactive)	0.052 (inactive)	0.009 (inactive)		0.034 (inactive)	-0.079 (inactive)	-0.066 (inactive)	-0.085 (inactive)	0.043 (inactive)			0.18 (inactive)	-0.11 (inactive)	-0.101 (inactive)	-0.016 (inactive)
FAM111A (UniProt Q96PZ2)	-0.02 (inactive)	0.432 (active)	-0.34 (inactive)	-0.045 (inactive)	0.112 (inactive)			0.055 (inactive)	-0.016 (inactive)		-0.083 (inactive)	0.022 (inactive)	0.053 (inactive)	-0.119 (inactive)	-0.074 (inactive)	-0.11 (inactive)		-0.091 (inactive)		
EVI5L isoform 2 (UniProt Q96CN4)						0.057 (inactive)	-0.183 (inactive)			-0.293 (inactive)										

From the supplement of paper PMC10849652
